In PubChem BioAssay AID1159567 (Broad Institute, 2015):
About 1,200 (92%) of roughly 1,300 compounds were called active. So high a share suggests a set chosen from earlier hits. This is one part of the list. Measured potencies and affinities stand elsewhere. Records with an inconclusive call do not appear. Unmarked numbers belong to inactive results. The rule behind the calls is not given here.

experiment: P. falciparum Dd2 growth inhibitors, dose response, SYBR Green, cherry-picked samples (AID 1159567); settings: Plasmodium falciparum Dd2 growth, SYBR Green fluorescence; series mostly up to 19.5 µM; activity change, negative = inhibition: at the top concentration

Row | SMILES | activity change, negative = inhibition
1 | O=C(O)C[C@@H]1C[C@@H]2c3cc(NS(=O)(=O)c4ccccc4)ccc3O[C@@H]2[C@H](CO)O1 | -11.2%
2 | C[C@@H]1CN([C@@H](C)CO)C(=O)c2cc(NC(=O)C3CC3)ccc2O[C@H]1CN(C)CC1CCCCC1 | -17.9%
3 | CCC(=O)N[C@H]1C=C[C@H](CC(=O)NCC2CCCCC2)O[C@@H]1CO | -5.23%
4 | C[C@H]1CN([C@@H](C)CO)C(=O)CCCn2cc(nn2)CO[C@@H]1CN(C)C(=O)Nc1ccc(N2CCCCC2)cc1 | -18.6%
5 | C[C@H]1CN([C@@H](C)CO)C(=O)CCCn2nncc2CO[C@H]1CN(C)C(=O)Nc1ccc(N2CCCCC2)cc1 | -18.3%
6 | COc1cccc(CNC(=O)[C@H]2[C@H](CO)[C@H]3Cn4c(cccc4=O)[C@@H]2N3C(=O)C2CCCC2)c1 | -12.2%
7 | O=C(c1cccnc1)N1CC2(C1)[C@@H](c1ccccc1)[C@@H](CO)N2C(=O)CC1CC1 | -16.6% [at 21 µM]
8 | COc1ccc(CNC(=O)C[C@H]2C=C[C@@H](NS(=O)(=O)c3cccc(OC)c3)[C@@H](CO)O2)cc1 | -19.1% [at 21 µM]
9 | C[C@H](O)C#Cc1cnc2c(c1)C(=O)N([C@@H](C)CO)C[C@@H](C)[C@@H](CN(C)C(=O)Cc1ccncc1)O2 | -11.8%
10 | O=C(Nc1ccc(F)cc1)N1C[C@H]2[C@@H](c3ccccc31)[C@@H](CO)N2Cc1cocn1 | -26%
11 | O=C(Nc1ccccc1F)N1C[C@@H]2[C@H](c3ccccc31)[C@H](CO)N2C(=O)C1CCOCC1 | -23.9%
12 | CN(C)CC#Cc1ccc([C@@H]2[C@H](CO)N3C(=O)CN(C(=O)Cc4cccnc4)C[C@@H]23)cc1 | -3.25%
13 | COc1ccc(CN(C)C[C@@H]2OCc3cn(nn3)CCCC(=O)N([C@H](C)CO)C[C@H]2C)cc1 | -7.11%
14 | C[C@@H]1CN([C@@H](C)CO)C(=O)c2c(c3ccccc3n2C)-c2ccccc2CO[C@H]1CN(C)Cc1ccc(Cl)c(Cl)c1 | -15.5% [at 21 µM]
15 | O=C1CN(Cc2ccc(F)cc2)C[C@@H]2[C@@H](c3ccc(Br)cc3)[C@H](CO)N12 | -20.1% [at 21 µM]
16 | Cc1noc(C)c1NC(=O)Nc1ccc2c(c1)C(=O)N([C@H](C)CO)C[C@@H](C)[C@@H](CN(C)S(C)(=O)=O)O2 | -10.7%
17 | COc1ccc2c3c([nH]c2c1)[C@@H](CO)N(C(C)=O)CC31CN(C(=O)CN2CCOCC2)C1 | -8.81%
18 | COCC(=O)N1CC2(C1)CN(C(=O)CN1CCOCC1)[C@@H](CO)c1c2c2ccc(OC)cc2n1C | -8.46%
19 | COCC(=O)Nc1ccc2c(c1)OC[C@@H](C)N(C(=O)NC(C)C)C[C@@H](C)[C@@H](OC)CN(C)C2=O | -13.3%
20 | CCCNC(=O)Nc1ccc2c(c1)C(=O)N(C)C[C@H](OC)[C@@H](C)CN(C(=O)C1CCOCC1)[C@@H](C)CO2 | -5.93%
21 | COc1ccccc1S(=O)(=O)N(C)C[C@H]1OCc2cn(nn2)CCCC(=O)N([C@@H](C)CO)C[C@@H]1C | -3.07%
22 | CO[C@H]1CN(C)C(=O)c2ccc(NC(=O)CC(F)(F)F)cc2OC[C@@H](C)N(CC2CC2)C[C@H]1C | -17.4% [at 21 µM]
23 | COc1ccc2c3c(n(C)c2c1)[C@H](CO)N(Cc1cccnc1)CC31CN(C(=O)NC(C)C)C1 | -10.2%

Row | SMILES | activity change, negative = inhibition
24 | N#C[C@H]1[C@@H](c2ccccc2-c2ccccc2F)[C@@H](CO)N1C(=O)C1CCOCC1 | -3.56%
25 | N#C[C@@H]1[C@@H](c2ccccc2-c2ccccc2F)[C@H](CO)N1C(=O)C1CC1 | -22.6%
26 | N#C[C@@H]1[C@H](c2ccccc2-c2ccccc2F)[C@H](CO)N1C(=O)C1CCOCC1 | -20.2%
27 | C[C@@H]1CN([C@H](C)CO)C(=O)c2cc(NC(=O)CCC(F)(F)F)ccc2O[C@H]1CN(C)C(=O)NC1CCCCC1 | -20%
28 | C[C@H](CO)N1C[C@H](C)[C@@H](CN(C)C(=O)CCCN(C)C)OCc2cnnn2CCCC1=O | -3.7% [at 21 µM]
29 | O=C(C[C@@H]1C=C[C@@H](NC(=O)C2CCC2)[C@H](CO)O1)NC1CCC1 | -9.66%
30 | CN1C(=O)c2cc(NC(=O)c3ccc4c(c3)OCO4)ccc2OC[C@@H]2O[C@@H](CC(=O)O)CC[C@@H]21 | -0.896%
31 | CO[C@@H]1CN(C)C(=O)c2cc(NC(C)=O)ccc2OC[C@@H](C)N(C(=O)Cc2cccnc2)C[C@H]1C | 22.8%
32 | COCC#Cc1ccc([C@H]2[C@H](CO)N3C(=O)CN(C(=O)CN4CCOCC4)C[C@@H]23)cc1 | -30.4%
33 | CN(C)CC(=O)Nc1ccc2c(c1)[C@@H]1C[C@H](CC(=O)N3CCOCC3)O[C@@H](CO)[C@@H]1O2 | -1.66%
34 | C[C@H]1CN([C@@H](C)CO)C(=O)Cc2cc(NC(=O)CCC(F)(F)F)ccc2O[C@H]1CN(C)S(C)(=O)=O | 12.8% [at 21 µM]
35 | CN(C)C(=O)c1cccc(-c2ccccc2[C@@H]2[C@@H](C#N)N(C(=O)C3CC3)[C@H]2CO)c1 | -19.9%
36 | COCC(=O)N1[C@@H](C#N)[C@H](c2ccccc2-c2ccccc2)[C@@H]1CO | -22.4% [at 21 µM]
37 | COCC(=O)N1[C@H](C#N)[C@@H](c2ccccc2-c2ccccc2)[C@H]1CO | -11.9%
38 | CO[C@H]1CN(C)C(=O)c2cc(NS(=O)(=O)c3ccccc3C)ccc2OC[C@H](C)N(C)C[C@H]1C | -44.6%
39 | CO[C@H]1CN(C)C(=O)c2ccc(NS(=O)(=O)CC(F)(F)F)cc2OC[C@H](C)N(C)C[C@@H]1C | 1.24% [at 21 µM]
40 | O=C(C[C@H]1C=C[C@H](NC(=O)Cc2ccccn2)[C@H](CO)O1)NCCc1ccccc1 | -6.06%
41 | CCC(=O)N1[C@H](CO)[C@H](c2ccccc2)[C@@H]1CN(CC)C(=O)c1cccc(F)c1 | -8.04%
42 | CCCNC(=O)Nc1ccc2c(c1)C(=O)N(C)C[C@@H](OC)[C@H](C)CN(C(=O)C1CCOCC1)[C@@H](C)CO2 | -4.92%
43 | CCCNC(=O)Nc1ccc2c(c1)C(=O)N(C)C[C@H](OC)[C@@H](C)CN(C(=O)C1CCOCC1)[C@H](C)CO2 | 23.2%
44 | COCC(=O)N1[C@H](C#N)[C@@H](c2ccccc2C2=CCCC2)[C@@H]1CO | -0.072%
45 | CO[C@H]1CN(C)C(=O)c2cc(NC(C)=O)ccc2OC[C@H](C)N(Cc2ccncc2)C[C@H]1C | -11.2%
46 | CO[C@H]1CN(C)C(=O)c2cc(NC(C)=O)ccc2OC[C@H](C)N(Cc2ccncc2)C[C@@H]1C | -6.15%
